Data reported in PubChem BioAssay (EPA / NIEHS).
Several values for one entry are separate records, joined by “and”; a condition that tells them apart may be missing. Identical values can stand only once. Records with an inconclusive call do not appear. Some structures have more than one record in an assay (separate samples or runs), and their calls can disagree. Activity calls are given as the source filed them. Rule for the calls: active = hit-call score of the fitted dose curve at least 0.9, where 1 is the maximum; inconclusive = response in the unintended direction; inactive = score below 0.9.

Assays:
[1] = NVS_IC_rCaDHPRCh_L: NovaScreen (NVS) Ion Channel Assay for rat Calcium Channel, Type L, Dihydropyridine Site (CaDHPRCh_L) (AID 2283320)
Procedure, shortened: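 Rat cortex membrane preparation; dihydropyridine-site radioligand displacement read 1 h post-dose by filtration and scintillation. Primary single-point screen 25 uM in duplicate, then concentration series to 50 uM maximum; DMSO as negative control.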

[2] = biological target: bovine Gamma-Aminobutyric Acid Type A Receptor BDZ, alpha 5 site (GABARa5), GABRA5 (gene 523515) (UniProt Q08E50); test: NVS_LGIC_bGABARa5: NovaScreen (NVS) Ligand-Gated Ion Channel Assay for bovine Gamma-Aminobutyric Acid Type A Receptor BDZ, alpha 5 site (GABARa5) (AID 2283323)
Sequence of bovine Gamma-Aminobutyric Acid Type A Receptor BDZ, alpha 5 site (GABARa5), GABRA5 (gene 523515) (Q08E50 whole entry, looked up): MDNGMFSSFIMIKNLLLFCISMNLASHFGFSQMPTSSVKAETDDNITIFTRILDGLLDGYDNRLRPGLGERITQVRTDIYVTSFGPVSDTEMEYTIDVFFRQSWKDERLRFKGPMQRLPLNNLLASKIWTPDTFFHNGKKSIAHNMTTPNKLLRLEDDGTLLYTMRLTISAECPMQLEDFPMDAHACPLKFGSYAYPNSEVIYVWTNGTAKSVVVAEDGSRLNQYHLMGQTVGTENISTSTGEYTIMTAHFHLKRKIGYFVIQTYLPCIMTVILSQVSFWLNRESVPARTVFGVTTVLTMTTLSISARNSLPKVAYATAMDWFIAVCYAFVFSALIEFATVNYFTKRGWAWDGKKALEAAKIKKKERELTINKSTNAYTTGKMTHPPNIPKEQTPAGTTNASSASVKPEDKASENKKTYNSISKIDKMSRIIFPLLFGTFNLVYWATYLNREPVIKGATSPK
Procedure, shortened: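 Tested first in duplicate at a single 25 uM, with hits re-run in concentration series to a 50 uM maximum. Bovine hippocampal membranes; specific radioligand displacement measured by filter scintillation counting 1 hr post-dose.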

[3] = biological target: rat Neonicotinoid receptor (NNR), Chrna7 (gene 25302) (UniProt Q05941); test: NVS_LGIC_rNNR_BungSens: NovaScreen (NVS) Ligand-Gated Ion Channel Assay for rat Neonicotinoid receptor (NNR) (AID 2283315)
Sequence of rat Neonicotinoid receptor (NNR), Chrna7 (gene 25302) (Q05941 whole entry, looked up): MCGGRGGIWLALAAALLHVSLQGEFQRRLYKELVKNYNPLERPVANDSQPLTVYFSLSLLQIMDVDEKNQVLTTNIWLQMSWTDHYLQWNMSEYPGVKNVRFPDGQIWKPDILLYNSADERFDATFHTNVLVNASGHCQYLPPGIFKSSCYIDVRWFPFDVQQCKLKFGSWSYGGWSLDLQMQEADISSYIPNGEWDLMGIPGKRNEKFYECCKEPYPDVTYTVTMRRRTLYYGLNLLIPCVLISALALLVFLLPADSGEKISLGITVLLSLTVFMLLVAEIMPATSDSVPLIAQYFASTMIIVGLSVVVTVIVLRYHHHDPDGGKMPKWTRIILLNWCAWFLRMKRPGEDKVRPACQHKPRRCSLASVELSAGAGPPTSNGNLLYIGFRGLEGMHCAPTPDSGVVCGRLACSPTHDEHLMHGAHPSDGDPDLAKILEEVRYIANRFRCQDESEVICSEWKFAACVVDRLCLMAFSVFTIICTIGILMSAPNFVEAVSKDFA
Procedure: NVS_LGIC_rNNR_BungSens is a biochemical, single-readout assay that uses extracted gene-proteins from Rat cortical membranes in a tissue-based cell-free assay. Measurements were taken 2.5 hours after chemical dosing in a 48-well plate.NVS_LGIC_rNNR_BungSens is one of one assay component(s) measured or calculated from the NVS_LGIC_rNNR_BungSens assay. It is designed to make measurements of radioligand binding, a form of binding reporter, as detected with scintillation counting signals by Filter-based radiodetection technology.Data from the assay component NVS_LGIC_rNNR_BungSens was analyzed into 1 assay endpoint. This assay endpoint, NVS_LGIC_rNNR_BungSens, was analyzed in the positive analysis fitting direction relative to DMSO as the negative control and baseline of activity. Using a type of binding reporter, loss-of-signal activity can be used to understand changes in the binding as they relate to the gene Chrna7. Furthermore, this assay endpoint can be referred to as a primary readout, because the performed assay has only produced 1 assay endpoint. To generalize the intended target to other relatable targets, this assay endpoint is annotated to the ion channel intended target family, where the subfamily is ligand-gated ion channel.
(§1) Binding assays used specific radioligands (tritiated, iodinated) with non-radioactive competitive displacement ligands in agonist or antagonist protocols (as indicated) and various reference compounds and inhibitors to titrate specific binding to receptors and transporters. Most enzyme assays (CYPs, kinases, phosphatases, proteases, HDACs) used recombinant protein and specific substrates (fluorescence mostly, some colorimetric and radioactive) and inhibitors, followed by a biochemical separation of substrate and product. All assays for the biochemical HTS were initially run in duplicate at a single concentration (10 uM for CYP450 assays and 25 uM for all others). […] Each assay was run with positive and negative controls, and concurrent controls on every plate. The follow-up (secondary) screen tested active chemical-pairs in concentration series, as well as a few additional assays not tested in the primary screen, some selected negative inactives, and several cases re-run in the concentration series for confirmatory purposes.

[4] = biological target: rat Opioid Receptor, Non-selective Sodium (Na+) Binding, Oprm1 (gene 25601) (UniProt P33535); test: NVS_GPCR_rOpiate_NonSelectiveNa: NovaScreen (NVS) G Protein-Coupled Receptor Assay for rat Opioid Receptor, Non-selective Sodium (Na+) Binding (AID 2283311)
Sequence of rat Opioid Receptor, Non-selective Sodium (Na+) Binding, Oprm1 (gene 25601) (P33535 whole entry, looked up): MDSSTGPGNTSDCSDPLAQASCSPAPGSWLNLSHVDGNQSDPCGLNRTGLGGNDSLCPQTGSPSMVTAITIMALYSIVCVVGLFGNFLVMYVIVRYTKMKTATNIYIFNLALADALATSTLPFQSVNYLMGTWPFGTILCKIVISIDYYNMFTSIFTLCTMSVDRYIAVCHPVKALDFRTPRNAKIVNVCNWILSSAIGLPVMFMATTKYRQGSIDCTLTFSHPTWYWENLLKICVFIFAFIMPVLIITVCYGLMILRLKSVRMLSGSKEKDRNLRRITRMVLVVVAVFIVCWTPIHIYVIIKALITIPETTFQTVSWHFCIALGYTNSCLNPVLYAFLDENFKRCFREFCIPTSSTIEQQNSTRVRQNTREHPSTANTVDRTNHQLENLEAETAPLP
Procedure, shortened: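 Filtration radioligand binding on rat forebrain membrane preparations, read 1.5 h after dosing. Single-concentration 25 µM primary screen in duplicate, followed by singleton concentration series to 50 µM max for actives; DMSO baseline.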

NCBI gene 24521 = test: NVS_IC_rKATPCh: NovaScreen (NVS) Ion Channel Assay for rat Potassium Channel, ATP-Sensitive (KATPCh) (AID 2283319)
Procedure, shortened: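 Primary duplicate screen at 25 uM, then singleton concentration series to 50 uM maximum, in a rat cortex membrane radioligand displacement assay. Binding measured by filtration and scintillation 2 h post-dose; DMSO baseline.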

[5] = biological target: Sodium channel protein type 1 subunit alpha (Rattus norvegicus) (UniProt P04774); test: NVS_IC_rNaCh_site2: NovaScreen (NVS) Ion Channel Assay for rat Sodium Channel, Site 2 (NaCh) (AID 2283322);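 note: hit means loss of radioligand binding signal relative to DMSO so AC50 marks displacement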
Procedure: NVS_IC_rNaCh_site2 is a biochemical, single-readout assay that uses extracted gene-proteins from Rat forebrain membranes in a tissue-based cell-free assay. Measurements were taken 1 hour after chemical dosing in a 48-well plate.NVS_IC_rNaCh_site2 is one of one assay component(s) measured or calculated from the NVS_IC_rNaCh_site2 assay. It is designed to make measurements of radioligand binding, a form of binding reporter, as detected with scintillation counting signals by Filter-based radiodetection technology.Data from the assay component NVS_IC_rNaCh_site2 was analyzed into 1 assay endpoint. This assay endpoint, NVS_IC_rNaCh_site2, was analyzed in the positive analysis fitting direction relative to DMSO as the negative control and baseline of activity. Using a type of binding reporter, loss-of-signal activity can be used to understand changes in the binding as they relate to the gene Scn1a. Furthermore, this assay endpoint can be referred to as a primary readout, because the performed assay has only produced 1 assay endpoint. To generalize the intended target to other relatable targets, this assay endpoint is annotated to the ion channel intended target family, where the subfamily is sodium channel.
as §1

[6] = biological target: rat Vasopressin 1 Receptor (V1), Avpr1a (gene 25107) (UniProt P30560); test: NVS_GPCR_rV1: NovaScreen (NVS) G Protein-Coupled Receptor Assay for rat Vasopressin 1 Receptor (V1) (AID 2283316)
Sequence of rat Vasopressin 1 Receptor (V1), Avpr1a (gene 25107) (P30560 whole entry, looked up): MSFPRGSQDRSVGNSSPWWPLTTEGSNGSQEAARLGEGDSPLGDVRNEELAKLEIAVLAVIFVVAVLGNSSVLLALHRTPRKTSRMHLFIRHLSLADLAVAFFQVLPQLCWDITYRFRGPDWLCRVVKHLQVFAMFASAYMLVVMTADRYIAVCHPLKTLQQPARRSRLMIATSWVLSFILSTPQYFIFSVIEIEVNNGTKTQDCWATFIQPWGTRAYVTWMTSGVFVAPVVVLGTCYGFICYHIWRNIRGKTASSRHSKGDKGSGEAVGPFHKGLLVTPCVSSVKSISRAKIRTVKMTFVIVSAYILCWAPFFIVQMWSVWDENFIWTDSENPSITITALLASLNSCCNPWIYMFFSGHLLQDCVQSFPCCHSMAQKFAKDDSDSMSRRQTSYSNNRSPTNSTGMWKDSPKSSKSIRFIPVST
Procedure: NVS_GPCR_rV1 is a biochemical, single-readout assay that uses extracted gene-proteins from Rat liver membranes in a tissue-based cell-free assay. Measurements were taken 1.5 hours after chemical dosing in a 48-well plate.NVS_GPCR_rV1 is one of one assay component(s) measured or calculated from the NVS_GPCR_rV1 assay. It is designed to make measurements of radioligand binding, a form of binding reporter, as detected with scintillation counting signals by Filter-based radiodetection technology.Data from the assay component NVS_GPCR_rV1 was analyzed into 1 assay endpoint. This assay endpoint, NVS_GPCR_rV1, was analyzed in the positive analysis fitting direction relative to DMSO as the negative control and baseline of activity. […] Furthermore, this assay endpoint can be referred to as a primary readout, because the performed assay has only produced 1 assay endpoint. […]
Binding assays used specific radioligands (tritiated, iodinated) with non-radioactive competitive displacement ligands in agonist or antagonist protocols (as indicated) and various reference compounds and inhibitors to titrate specific binding to receptors and transporters. Most enzyme assays (CYPs, kinases, phosphatases, proteases, HDACs) used recombinant protein and specific substrates (fluorescence mostly, some colorimetric and radioactive) and inhibitors, followed by a biochemical separation of substrate and product. […]

[7] = biological target: rat Opioid Receptor, Non-selective Binding, Oprm1 (gene 25601) (UniProt P33535); test: NVS_GPCR_rOpiate_NonSelective: NovaScreen (NVS) G Protein-Coupled Receptor Assay for rat Opioid Receptor, Non-selective Binding (AID 2283318)
Sequence of rat Opioid Receptor, Non-selective Binding, Oprm1 (gene 25601) (P33535 whole entry, looked up): as the sequence (P33535 whole entry, looked up) above
Procedure, shortened: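 Filter-based radioligand displacement using rat forebrain membrane preparations, measured 1.5 h post-dosing. Single-concentration duplicate screen at 25 uM, follow-up in concentration series; activity taken as signal loss relative to DMSO.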

[8] = biological target: rat Neurokinin-3 Receptor (NK3), Tacr3 (gene 24808) (UniProt P16177); test: NVS_GPCR_rNK3: NovaScreen (NVS) G Protein-Coupled Receptor Assay for rat Neurokinin-3 Receptor (NK3) (AID 2283310)
Sequence of rat Neurokinin-3 Receptor (NK3), Tacr3 (gene 24808) (P16177 whole entry, looked up): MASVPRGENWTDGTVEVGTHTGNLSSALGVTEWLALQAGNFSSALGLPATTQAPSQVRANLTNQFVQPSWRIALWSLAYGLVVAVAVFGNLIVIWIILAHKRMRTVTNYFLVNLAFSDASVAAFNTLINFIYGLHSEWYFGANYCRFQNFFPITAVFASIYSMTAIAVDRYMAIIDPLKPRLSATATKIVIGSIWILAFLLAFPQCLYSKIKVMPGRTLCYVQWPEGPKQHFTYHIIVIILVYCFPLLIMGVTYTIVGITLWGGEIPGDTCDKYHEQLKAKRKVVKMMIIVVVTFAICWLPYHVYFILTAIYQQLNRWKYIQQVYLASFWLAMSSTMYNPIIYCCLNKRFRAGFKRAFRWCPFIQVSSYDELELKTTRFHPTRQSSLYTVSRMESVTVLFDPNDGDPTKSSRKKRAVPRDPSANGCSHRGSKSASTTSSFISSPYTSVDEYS
Procedure, shortened: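 Filter-based radioligand displacement on rat cortex membrane preparations, read by scintillation 2 h post-dose. Chemicals first tested in duplicate at 25 uM; actives followed up in concentration series with a 50 uM maximum.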

[9] = biological target: rat Somatostatin Receptor (SST), Sstr1 (gene 25033) (UniProt P28646); test: NVS_GPCR_rSST: NovaScreen (NVS) G Protein-Coupled Receptor Assay for rat Somatostatin Receptor (SST) (AID 2283314)
Sequence of rat Somatostatin Receptor (SST), Sstr1 (gene 25033) (P28646 whole entry, looked up): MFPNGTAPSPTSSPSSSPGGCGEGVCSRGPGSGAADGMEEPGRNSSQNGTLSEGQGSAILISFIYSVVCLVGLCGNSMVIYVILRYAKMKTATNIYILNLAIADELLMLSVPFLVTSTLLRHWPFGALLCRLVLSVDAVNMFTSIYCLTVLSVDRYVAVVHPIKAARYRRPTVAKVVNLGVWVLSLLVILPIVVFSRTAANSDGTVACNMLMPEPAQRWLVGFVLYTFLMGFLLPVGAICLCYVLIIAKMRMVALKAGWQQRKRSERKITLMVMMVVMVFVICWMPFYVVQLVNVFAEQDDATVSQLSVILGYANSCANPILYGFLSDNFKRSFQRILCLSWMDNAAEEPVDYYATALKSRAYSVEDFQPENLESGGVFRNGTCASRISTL
Procedure, shortened: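 Single-concentration duplicate screen (25 uM), then concentration-response up to 50 uM for chemicals passing a threshold such as 30% inhibition. Membranes came from rat forebrain. Binding was measured 1 h post-dose by filter radiodetection and scintillation, relative to DMSO.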

With Oc1ccc(C(c2ccc(O)cc2)C(Cl)(Cl)Cl)cc1 the AC50 [1] was 6.47 µM (active) and the outcome [2] was “inactive”.
For N[C@@H](Cc1cc(I)c(Oc2ccc(O)c(I)c2)c(I)c1)C(=O)O, the outcome [3] was “inactive”.
In the case of CCOC(=O)c1ccc(O)cc1, the outcome [4] is reported as “inactive”.
For C[C@]12C[C@H](O)[C@H]3[C@@H](CCC4=CC(=O)CC[C@@]43C)[C@@H]1CC[C@@H]2C(=O)CO, the outcome [3] was “inactive”.
With COC(=O)c1ccccc1C(=O)O the AC50 (NCBI gene 24521) was 25 µM (active).
With CCOC(=O)C(C)Oc1ccc(Oc2nc3ccc(Cl)cc3o2)cc1 (stereo not given) the outcome [1] was “inactive”.
For CCOC(=O)NCCOc1ccc(Oc2ccccc2)cc1, the outcome [5] was “inactive”.
With CC(=O)S[C@@H]1CC2=CC(=O)CC[C@]2(C)[C@H]2CC[C@@]3(C)[C@@H](CC[C@@]34CCC(=O)O4)[C@H]12 the AC50 [4] was 17.8 µM (active), the AC50 [3] was 17.1 µM (active) and the AC50 [5] was 8.6 µM (active).
In the case of N#CSCSc1nc2ccccc2s1, the AC50 [6] is reported as 2.34 µM (active).
In the case of CC(C)(c1ccc(O)cc1)c1ccc(O)cc1, the AC50 [4] is reported as 25.4 µM (active) and 17 µM (active) and 20.5 µM (active), the outcome [3] is reported as “inactive” and the AC50 [7] is reported as 25.4 µM (active) and 17.6 µM (active). For the same compound, the outcome [1] was “inactive”, the AC50 [5] was 25.4 µM (active) and the outcome [5] was “inactive”.
With S=C([S-])NCCNC(=S)[S-].[Mn+2] the outcome [8] was “inactive”.
In the case of CSC(=O)c1cccc2nnsc12, the outcome [4] is reported as “inactive”.
With CC(C)(C)[C@@H](O)[C@@H](Cc1ccc(Cl)cc1)n1cncn1 the outcome [9] was “inactive”.
In the case of O=C(c1ccc(O)cc1O)c1ccc(O)cc1O, the outcome [3] is reported as “inactive” and the outcome [1] is reported as “inactive”.
With OB(O)O the outcome [5] was “inactive”.
With CN(C)C(=O)Nc1ccc(Cl)c(Cl)c1 the outcome (NCBI gene 24521) was “inactive”.
For S=C(S)NCCNC(=S)S.[Mn+2].[S-]C([S-])=NCCN=C([S-])[S-].[Zn+2], the outcome [8] was “inactive”, the outcome [4] was “inactive” and the AC50 [9] was 1.49 µM (active). For the same compound, the outcome [9] was “inactive” and the outcome [6] was “inactive”.
